Measurements reported in the supplement of paper PMC10849652.
The full data set covers some 8,800 targets. This sample favours those with a hit. About 0.5% of all pairs of compound and target were hits. Unmarked numbers belong to inactive results.

Key:
Assay in all cases: log2 fold change, soluble protein after heating vs DMSO (PISA); higher = thermal stabilisation; K562 lysate, 10 uM; active = over 0.2 and 3.5 SD of the protein, either way, in both replicates (recomputed)
lapatinib = compound: CS(=O)(=O)CCNCc1ccc(-c2ccc3ncnc(Nc4ccc(OCc5cccc(F)c5)c(Cl)c4)c3c2)o1 [lapatinib]
In short: (§1)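 A 30 min treatment with 10 μM compound was applied to crude K562 extract at 1 mg/mL protein in PBS pH 7.4 with 1 mM MgCl2. Heating for 3 min spanned 48°C-58°C, after which aliquots were pooled, adjusted to 0.5% NP-40 at 4°C and spun at 21,000xg for 90 min. TMTpro 16plex LC-MS/MS of the supernatant, with channel sums equalised, gave values recorded as log-two fold change in thermal stability against solvent controls, from duplicates.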

pictilisib = compound: CS(=O)(=O)N1CCN(Cc2cc3nc(-c4cccc5[nH]ncc45)nc(N4CCOCC4)c3s2)CC1 [pictilisib]
In short: as §1

crizotinib = compound: C[C@@H](Oc1cc(-c2cnn(C3CCNCC3)c2)cnc1N)c1c(Cl)ccc(F)c1Cl [crizotinib]
In short: as §1

[1] = compound: C[C@H](C1=CC=C(C=C1)C(=O)NC2=C3C=CNC3=NC=C2)N
In short: as §1

duvelisib = compound: C[C@H](Nc1ncnc2nc[nH]c12)c1cc2cccc(Cl)c2c(=O)n1-c1ccccc1 [duvelisib]
In short: as §1

gandotinib = compound: Cc1cc(Nc2cc(CN3CCOCC3)c3nc(C)c(Cc4ccc(Cl)cc4F)n3n2)n[nH]1 [gandotinib]
In short: as §1

tozasertib = compound: Cc1cc(Nc2cc(N3CCN(C)CC3)nc(Sc3ccc(NC(=O)C4CC4)cc3)n2)n[nH]1 [tozasertib]
In short: as §1

doramapimod = compound: Cc1ccc(-n2nc(C(C)(C)C)cc2NC(=O)Nc2ccc(OCCN3CCOCC3)c3ccccc23)cc1 [doramapimod]
In short: as §1

bafetinib = compound: Cc1ccc(NC(=O)c2ccc(CN3CC[C@H](N(C)C)C3)c(C(F)(F)F)c2)cc1Nc1nccc(-c2cncnc2)n1 [bafetinib]
In short: as §1

[2] = compound: Cc1cccc(CC(=O)N2CCc3c2ccc(-c2cn(C)c4ncnc(N)c24)c3F)n1
In short: as §1

Chain of UniProt Q9NQW6 (Q9NQW6 whole entry, looked up): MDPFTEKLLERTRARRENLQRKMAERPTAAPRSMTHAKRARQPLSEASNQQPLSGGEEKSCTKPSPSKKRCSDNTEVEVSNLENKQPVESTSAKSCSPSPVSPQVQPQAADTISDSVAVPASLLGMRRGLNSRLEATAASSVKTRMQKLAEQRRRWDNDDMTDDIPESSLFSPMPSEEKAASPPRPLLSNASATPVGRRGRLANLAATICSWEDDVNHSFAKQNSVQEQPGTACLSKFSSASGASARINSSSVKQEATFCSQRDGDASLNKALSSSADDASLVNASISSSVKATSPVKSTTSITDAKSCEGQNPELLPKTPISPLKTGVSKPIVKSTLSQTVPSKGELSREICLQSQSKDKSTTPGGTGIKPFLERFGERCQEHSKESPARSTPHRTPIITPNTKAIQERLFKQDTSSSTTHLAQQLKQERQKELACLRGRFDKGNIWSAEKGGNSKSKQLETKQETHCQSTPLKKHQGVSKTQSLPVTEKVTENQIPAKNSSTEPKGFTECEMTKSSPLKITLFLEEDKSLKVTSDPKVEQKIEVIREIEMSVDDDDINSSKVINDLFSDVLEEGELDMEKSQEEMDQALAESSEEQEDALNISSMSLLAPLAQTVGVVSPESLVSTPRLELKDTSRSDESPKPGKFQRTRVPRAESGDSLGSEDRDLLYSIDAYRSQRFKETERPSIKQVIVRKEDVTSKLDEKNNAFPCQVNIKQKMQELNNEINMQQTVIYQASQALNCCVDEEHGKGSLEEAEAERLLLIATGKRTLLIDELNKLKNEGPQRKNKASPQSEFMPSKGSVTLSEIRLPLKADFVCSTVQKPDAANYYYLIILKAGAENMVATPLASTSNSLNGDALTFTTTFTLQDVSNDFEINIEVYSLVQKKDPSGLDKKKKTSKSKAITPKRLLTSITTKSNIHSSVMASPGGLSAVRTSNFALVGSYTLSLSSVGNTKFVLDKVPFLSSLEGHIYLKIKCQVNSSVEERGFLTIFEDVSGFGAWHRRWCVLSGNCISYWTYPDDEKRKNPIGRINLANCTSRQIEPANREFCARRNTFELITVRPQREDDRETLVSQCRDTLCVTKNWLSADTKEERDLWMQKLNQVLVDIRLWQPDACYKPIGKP
Chain of UniProt P50995 (P50995 whole entry, looked up): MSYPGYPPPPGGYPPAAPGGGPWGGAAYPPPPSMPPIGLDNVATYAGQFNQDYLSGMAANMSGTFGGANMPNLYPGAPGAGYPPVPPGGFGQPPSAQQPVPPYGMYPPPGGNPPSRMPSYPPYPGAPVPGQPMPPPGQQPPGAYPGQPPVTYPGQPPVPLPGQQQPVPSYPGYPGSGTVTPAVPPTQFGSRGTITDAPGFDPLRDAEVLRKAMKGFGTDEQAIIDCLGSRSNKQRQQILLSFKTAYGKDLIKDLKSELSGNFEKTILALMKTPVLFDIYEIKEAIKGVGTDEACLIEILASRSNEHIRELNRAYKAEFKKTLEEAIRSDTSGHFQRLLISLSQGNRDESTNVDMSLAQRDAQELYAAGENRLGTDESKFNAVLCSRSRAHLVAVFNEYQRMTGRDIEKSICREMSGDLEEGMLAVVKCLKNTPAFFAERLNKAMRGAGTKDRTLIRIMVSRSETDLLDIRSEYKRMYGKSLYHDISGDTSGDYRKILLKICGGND
Chain of UniProt Q9NWX5 (Q9NWX5 whole entry, looked up): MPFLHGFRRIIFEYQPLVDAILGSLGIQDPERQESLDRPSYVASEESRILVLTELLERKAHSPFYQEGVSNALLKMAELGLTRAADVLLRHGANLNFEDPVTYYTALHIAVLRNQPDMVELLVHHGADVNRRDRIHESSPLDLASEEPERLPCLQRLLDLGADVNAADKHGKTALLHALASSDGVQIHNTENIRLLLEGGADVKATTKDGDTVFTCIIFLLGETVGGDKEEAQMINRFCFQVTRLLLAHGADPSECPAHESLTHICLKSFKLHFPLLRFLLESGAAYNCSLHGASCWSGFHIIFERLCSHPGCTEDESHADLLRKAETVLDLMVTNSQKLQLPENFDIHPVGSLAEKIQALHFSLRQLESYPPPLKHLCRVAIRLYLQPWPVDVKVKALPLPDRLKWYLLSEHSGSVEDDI
Chain of UniProt Q99943 (Q99943 whole entry, looked up): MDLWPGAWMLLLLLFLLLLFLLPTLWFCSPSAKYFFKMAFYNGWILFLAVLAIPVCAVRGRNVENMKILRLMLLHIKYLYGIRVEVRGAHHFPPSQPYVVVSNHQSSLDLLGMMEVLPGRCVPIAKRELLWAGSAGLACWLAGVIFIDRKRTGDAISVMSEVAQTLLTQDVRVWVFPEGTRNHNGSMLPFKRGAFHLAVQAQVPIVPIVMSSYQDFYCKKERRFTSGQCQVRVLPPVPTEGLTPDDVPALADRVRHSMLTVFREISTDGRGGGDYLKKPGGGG
Chain of UniProt Q92685 (Q92685 whole entry, looked up): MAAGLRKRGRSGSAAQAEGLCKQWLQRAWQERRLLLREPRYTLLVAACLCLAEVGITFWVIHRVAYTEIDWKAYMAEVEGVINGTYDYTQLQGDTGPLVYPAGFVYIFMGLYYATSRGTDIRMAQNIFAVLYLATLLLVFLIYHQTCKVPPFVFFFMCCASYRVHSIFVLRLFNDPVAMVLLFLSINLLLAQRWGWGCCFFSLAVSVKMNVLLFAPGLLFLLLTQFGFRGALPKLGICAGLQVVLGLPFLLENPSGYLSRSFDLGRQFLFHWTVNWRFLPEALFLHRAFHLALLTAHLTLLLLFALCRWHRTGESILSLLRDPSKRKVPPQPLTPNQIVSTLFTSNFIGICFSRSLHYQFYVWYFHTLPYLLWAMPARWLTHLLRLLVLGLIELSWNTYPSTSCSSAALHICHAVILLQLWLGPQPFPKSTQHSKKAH
Chain of UniProt Q9BT30 (Q9BT30 whole entry, looked up): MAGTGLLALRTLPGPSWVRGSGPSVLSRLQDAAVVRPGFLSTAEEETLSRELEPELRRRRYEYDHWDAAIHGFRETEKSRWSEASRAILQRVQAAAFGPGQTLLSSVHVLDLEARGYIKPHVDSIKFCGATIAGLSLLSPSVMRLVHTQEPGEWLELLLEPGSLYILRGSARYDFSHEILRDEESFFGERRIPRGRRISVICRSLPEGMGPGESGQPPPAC
Chain of UniProt Q92974 (Q92974 whole entry, looked up): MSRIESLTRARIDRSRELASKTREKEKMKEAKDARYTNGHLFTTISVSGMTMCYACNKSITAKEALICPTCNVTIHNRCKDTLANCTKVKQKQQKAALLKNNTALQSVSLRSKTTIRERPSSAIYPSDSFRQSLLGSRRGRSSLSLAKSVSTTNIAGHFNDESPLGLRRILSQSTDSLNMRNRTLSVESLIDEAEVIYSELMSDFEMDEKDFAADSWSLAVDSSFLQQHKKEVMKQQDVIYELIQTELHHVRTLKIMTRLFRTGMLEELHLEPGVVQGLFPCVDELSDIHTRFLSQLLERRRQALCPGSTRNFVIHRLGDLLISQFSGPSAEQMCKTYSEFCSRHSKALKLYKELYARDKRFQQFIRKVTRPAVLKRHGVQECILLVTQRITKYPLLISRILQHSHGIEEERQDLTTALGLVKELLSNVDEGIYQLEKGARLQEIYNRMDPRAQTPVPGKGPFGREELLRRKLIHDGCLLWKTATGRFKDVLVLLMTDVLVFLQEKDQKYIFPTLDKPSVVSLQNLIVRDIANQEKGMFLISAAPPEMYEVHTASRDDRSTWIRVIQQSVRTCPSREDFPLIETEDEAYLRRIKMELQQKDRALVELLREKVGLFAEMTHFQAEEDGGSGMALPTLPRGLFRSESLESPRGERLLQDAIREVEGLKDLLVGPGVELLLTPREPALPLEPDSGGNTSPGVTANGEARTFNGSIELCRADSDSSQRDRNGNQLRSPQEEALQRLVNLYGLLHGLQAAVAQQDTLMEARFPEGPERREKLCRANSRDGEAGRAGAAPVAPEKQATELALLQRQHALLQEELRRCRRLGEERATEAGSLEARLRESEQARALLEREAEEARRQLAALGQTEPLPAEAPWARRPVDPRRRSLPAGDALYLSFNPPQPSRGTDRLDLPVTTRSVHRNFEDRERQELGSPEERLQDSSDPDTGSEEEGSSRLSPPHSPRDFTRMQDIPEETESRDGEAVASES
Chain of UniProt Q04771 (Q04771 whole entry, looked up): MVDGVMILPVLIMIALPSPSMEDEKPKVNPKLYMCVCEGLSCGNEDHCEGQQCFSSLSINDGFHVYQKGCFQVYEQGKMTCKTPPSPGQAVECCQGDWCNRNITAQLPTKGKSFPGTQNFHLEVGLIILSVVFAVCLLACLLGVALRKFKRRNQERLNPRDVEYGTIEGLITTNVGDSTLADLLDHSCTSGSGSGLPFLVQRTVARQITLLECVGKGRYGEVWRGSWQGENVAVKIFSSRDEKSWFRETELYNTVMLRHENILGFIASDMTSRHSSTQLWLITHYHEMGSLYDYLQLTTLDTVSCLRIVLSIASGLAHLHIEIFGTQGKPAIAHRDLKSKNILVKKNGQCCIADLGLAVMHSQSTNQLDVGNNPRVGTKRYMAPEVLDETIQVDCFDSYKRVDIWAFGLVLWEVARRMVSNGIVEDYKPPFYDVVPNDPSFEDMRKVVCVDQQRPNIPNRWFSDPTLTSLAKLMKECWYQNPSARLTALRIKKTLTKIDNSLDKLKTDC
Chain of UniProt Q562R1 (Q562R1 whole entry, looked up): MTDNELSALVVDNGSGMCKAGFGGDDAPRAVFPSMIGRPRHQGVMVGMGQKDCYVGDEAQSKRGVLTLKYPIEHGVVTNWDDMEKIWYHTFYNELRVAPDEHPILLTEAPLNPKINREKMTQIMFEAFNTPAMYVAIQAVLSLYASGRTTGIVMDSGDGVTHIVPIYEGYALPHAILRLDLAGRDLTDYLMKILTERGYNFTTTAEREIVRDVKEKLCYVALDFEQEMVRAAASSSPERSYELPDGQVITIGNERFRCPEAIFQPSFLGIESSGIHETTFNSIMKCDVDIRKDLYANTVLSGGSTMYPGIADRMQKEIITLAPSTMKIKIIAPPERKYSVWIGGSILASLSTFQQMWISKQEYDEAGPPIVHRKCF

| Target | log2 fold change (lapatinib) | log2 fold change (pictilisib) | log2 fold change (crizotinib) | log2 fold change [1] | log2 fold change (duvelisib) | log2 fold change (gandotinib) | log2 fold change (tozasertib) | log2 fold change (doramapimod) | log2 fold change (bafetinib) | log2 fold change [2] |
| --- | --- | --- | --- | --- | --- | --- | --- | --- | --- | --- |
| ANXA2 isoform 2 (UniProt P07355) | 0.009 | -0.005 | 0.029 | 0.017 | -0.028 | 0.008 | -0.001 | -0.024 | 0.065 | -0.041 |
| ASNS (UniProt P08243) | -0.019 | -0.012 | -0.042 | 0.013 | -0.001 | -0.051 | 0.011 | -0.01 | -0.033 | 0.002 |
| AGPAT1 (UniProt Q99943) | -0.122 | 0.009 | -0.029 | -0.019 | 0.009 | -0.034 | 0.041 | 0.028 | -0.057 | 0.091 |
| ARHGEF2 (UniProt Q92974) | 0.014 | 0.005 | -0.016 | 0.006 | -0.017 | 0.025 | 0.018 | 0.089 | -0.045 | 0.04 |
| AGO4 (UniProt Q9HCK5) | 0.013 | -0.076 | -0.01 | -0.113 | 0.014 | 0.048 | -0.001 | -0.014 | -0.004 | 0.002 |
| ARHGAP6 (UniProt O43182) | 0.006 | 0.012 | -0.038 | 0.106 | 0.001 | -0.097 | 0.004 | -0.003 | -0.055 | -0.022 |
| ARL15 (UniProt Q9NXU5) | -0.001 | 0.097 | 0 | 0.682 (active) | -0.004 | -0.098 | 0.023 | 0.06 | 0.225 | -0.118 |
| ALG13 (UniProt Q9NP73) | 0.017 | -0.002 | -0.12 | -0.075 | 0 | 0.044 | -0.091 | -0.015 | -0.025 | 0.127 |
| ADD1 isoform 3 (UniProt P35611) | -0.017 | 0.003 | 0.014 | -0.011 | 0.014 | -0.001 | -0.002 | 0.002 | 0.002 | -0.019 |
| ACTBL2 (UniProt Q562R1) | 0.163 | 0.102 | 0.091 | 0.408 | -0.035 | -0.166 | -0.201 | -0.15 | 0.37 | -0.547 (active) |
| ALDH1A1 (UniProt P00352) | 0.002 | -0.068 | 0.004 | 0.05 | -0.023 | -0.111 | -0.006 | -0.015 | 0.061 | -0.164 |
| ALG3 (UniProt Q92685) | -0.069 | 0.031 | -0.057 | -0.15 | -0.104 | 0 | -0.04 | 0.037 | -0.061 | 0.261 |
| AFF1 isoform 2 (UniProt P51825) | -0.055 | -0.063 | 0.005 | -0.396 (active) | 0.067 | 0.341 | 0.066 | 0.064 | -0.04 | 0.696 (active) |
| ACIN1 (UniProt E7EQT4) | -0.001 | -0.047 | -0.1 | -0.28 (active) | -0.021 | 0.047 | 0 | 0.068 | -0.063 | 0.032 |
| ASB6 (UniProt Q9NWX5) | -0.04 | -0.029 | 0.01 | 0.093 | 0.008 | -0.065 | -0.159 | 0.004 | -0.055 | -0.028 |
| ANLN (UniProt Q9NQW6) | -0.007 | 0.004 | -0.02 | -0.037 | -0.02 | 0.024 | 0.052 | 0.01 | -0.038 | 0.028 |

| Target | log2 fold change (lapatinib) | log2 fold change (pictilisib) | log2 fold change (crizotinib) | log2 fold change [1] | log2 fold change (duvelisib) | log2 fold change (gandotinib) | log2 fold change (tozasertib) | log2 fold change (doramapimod) | log2 fold change (bafetinib) | log2 fold change [2] |
| --- | --- | --- | --- | --- | --- | --- | --- | --- | --- | --- |
| ACACA isoform 4 (UniProt Q13085) | -0.019 | 0 | -0.081 | -0.001 | 0.032 | -0.068 | 0.033 | 0.045 | -0.056 | 0.061 |
| ABCC5 (UniProt O15440) | 0.013 | 0.13 | 0.014 | -0.038 | -0.045 | 0.043 | -0.016 | 0.081 | -0.117 | 0.045 |
| APOBEC3C (UniProt Q9NRW3) | 0.011 | 0.033 | -0.09 | -0.058 | 0.021 | 0.066 | -0.055 | 0.1 | -0.023 | 0.153 |
| ARL13B (UniProt Q3SXY8) | 0.016 | -0.074 | -0.075 | 0.4 (active) | 0.014 | -0.23 | – | -0.068 | 0.025 | -0.217 |
| ACAT1, A0A5F9ZHJ0 | – | – | – | -0.151 | – | -0.075 | – | – | – | 0.208 |
| ALKBH7 (UniProt Q9BT30) | – | – | -0.049 | 0.289 | 0.091 | 0.08 | -0.045 | -0.062 | – | 0.187 |
| ADK (UniProt P55263) | 0.154 | 0.169 | 0.235 | -0.007 | 0.059 | 0.532 (active) | -0.005 | 0.014 | 0.292 | -0.064 |
| ACLY isoform 2 (UniProt P53396) | 0.012 | -0.03 | 0.078 | -0.423 (active) | – | 0.323 | 0.055 | -0.119 | 0.004 | 0.277 |
| AGGF1 (UniProt Q8N302) | -0.046 | -0.133 | -0.028 | -0.193 | – | 0.139 | 0.04 | -0.011 | 0.047 | 0.268 |
| ADK, A0A5F9ZH76 | -0.013 | -0.074 | – | – | – | – | – | – | 0.147 | – |
| ANXA11 (UniProt P50995) | -0.005 | -0.008 | 0.001 | -0.044 | -0.022 | 0.008 | 0.026 | 0.012 | -0.03 | 0.039 |
| ARMCX5 (UniProt Q6P1M9) | -0.033 | 0.04 | – | -0.001 | -0.114 | 0.001 | 0.032 | – | -0.104 | 0.078 |
| ACVR1 (UniProt Q04771) | – | 0.006 | – | 0.103 | -0.015 | 0.643 | – | – | 0.007 | -0.294 |
| ANXA2 (UniProt H0YL33) | 0.026 | -0.028 | -0.048 | 0.284 | 0.044 | -0.163 | – | 0.017 | 0.031 | -0.054 |
| ANKRD44 isoform 2 (UniProt Q8N8A2) | -0.004 | 0.046 | – | -1.57 (active) | – | 0.465 | 0.12 | – | -0.405 | 0.766 (active) |
| AP3D1 isoform 2 (UniProt O14617) | 0.084 | – | – | 0.19 | – | -0.429 | – | – | – | -0.084 |
